LGR2 inh = Drosophila LGR2 receptor signaling inhibition; inhibition, % at 9.99 µM; 0.35% of 380,000 active; AID 720647; HEK293 LGR2, CRE-luciferase, bursicon-stimulated, 4 h;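 active = drop in luminescence signal, shown as inhibition above about 50% in the replicate tests, limit read from the data, passing the limit was not always enough; inconclusive = probably only some replicates passing the limit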;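 also: agonist challenge used bursicon conditioned medium at about half maximal strength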
TWEAK Fn14 block = inhibitors of TWEAK-Fn14 interaction signaling. TWEAK-stimulated Fn14 reporter cells, luciferase luminescence, 8 h. inhibition, % at 10 µM. 2% of 360,000 active. AID 1159606; in the data active = inhibition above about 50%
HSF1 inhib = HSF1 inhibition. activity change, negative = inhibition, % at 7.5 µM (by protocol). NIH3T3-HGL HSE-luciferase, MG132-induced, luminescence 8 h; active compounds read low. AID 2098. 0.77% of 300,000 active;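 active = more than half of replicate wells show activity change below -50%, luminescence cut by over half; inconclusive = some wells, but at most half, below -50%; inactive = no replicate well below -50%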;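 also: luciferase reports HSF-1 transcriptional activity via heat shock element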
HSF1 activator = increases HSF-1 driven luciferase reporter signal | NIH3T3-HGL HSF-1 luciferase reporter, MG132, 8 h; 100% = twice DMSO control signal | activation, % at 9 µM | 1.7% of 300,000 active | AID 504408;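 active = mean replicate activation of at least 50% with a set share of replicates each reaching 50%; inconclusive = only one of those two conditions met; inactive = mean below 50% and too few replicates reaching it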
TROY NFkB inh = inhibitors of TROY-dependent NF-kB signaling; Q293 LMP1-TROYcd NF-kB luciferase reporter, 4 h; inhibition, % at 10 µM; 0.98% of 360,000 active; AID 1347056;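 active = compounds whose plate-normalised and pattern-corrected inhibition of the luciferase reporter signal at the single screening dose is 50% or more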
LMP1 NFkB inh = reduces LMP1-driven NF-kappaB luciferase signal. LMP1-induced NF-kappaB luciferase reporter cells, luminescence. inhibition, % at 12.5 µM. 0.69% of 350,000 active. AID 504558; in the data active = inhibition above about 41%; inconclusive = no clear call, values can overlap the other calls
Of the large screens only hits and unclear results are named; the others gave an inactive call. Sampled rows, rich in hits. Any-hit rate of the full collection: about 3.6%.

CC1Cc2nc(SCC(=O)Nc3ccc4c(c3)OCO4)n(Cc3ccccc3)c(=O)c2S1 (stereo unspecified)	HSF1 activator 78.4 (no result: LGR2 inh)
O=C(O)Cn1nc(C(F)(F)F)c2c1CCCC2	none (no result: HSF1 inhib, HSF1 activator)
COc1cc(C2NC(=O)NC(C)=C2C(=O)OC2CCCC(C)C2)cc(Br)c1O (stereo unspecified)	LMP1 NFkB inh 49 (no result: LGR2 inh)
CC(C)c1nc(SCc2c(F)cccc2Cl)c2c(=O)n(C)c(=O)n(C)c2n1	HSF1 inhib -67 (no result: LGR2 inh)
COc1ccccc1CNC(=O)C[C@H]1C[C@@H]2c3cc(NC(=O)NC4CCCC4)ccc3O[C@@H]2[C@H](CO)O1	none (no result: TWEAK Fn14 block, HSF1 inhib, HSF1 activator, TROY NFkB inh, LMP1 NFkB inh)
Cc1csc(NC(=O)c2ccc(C(=O)Nc3nc(C)cs3)cc2)n1	none (no result: LGR2 inh, TWEAK Fn14 block, TROY NFkB inh, LMP1 NFkB inh)
COC(=O)c1cc(Cl)c(NC(=O)c2ccc(C(C)(C)C)cc2)cc1OC	none
Fc1ccc2nc(Nc3nc4cc5c(cc4s3)OCO5)sc2c1	none
COc1ccc2c3c([nH]c2c1)[C@@H](CO)N(C(=O)c1ccccc1)CC31CCN(C(=O)CC2CC2)CC1	none (no result: TWEAK Fn14 block, HSF1 inhib, HSF1 activator, TROY NFkB inh, LMP1 NFkB inh)
Cc1ccc(S(=O)(=O)NC(CC(C)C)C(=O)NCC(c2ccco2)N2CCCCC2)cc1 (stereo unspecified)	TWEAK Fn14 block 104, TROY NFkB inh 88, LMP1 NFkB inh 49 (no result: LGR2 inh, HSF1 inhib, HSF1 activator)
COc1ccc2c3c([nH]c2c1)[C@H](CO)N(C(=O)c1ccccn1)CC31CN(C(=O)C2CCCCC2)C1	none (no result: TWEAK Fn14 block, HSF1 inhib, HSF1 activator, TROY NFkB inh, LMP1 NFkB inh)
CCCCOc1ccc(C)cc1CN(CCO)CCO	none (no result: LGR2 inh)
Cc1cc(Sc2nnc(/N=C/N(C)C)s2)c2ccccc2n1	LGR2 inh 55, TWEAK Fn14 block 81, LMP1 NFkB inh 70 (no result: HSF1 inhib, HSF1 activator)
COc1cc(SC)ccc1C(=O)Nc1ncc(C)s1	LGR2 inh 102, TWEAK Fn14 block 100, TROY NFkB inh 83, LMP1 NFkB inh 74
O=C(/C=C/c1ccc([N+](=O)[O-])cc1)Nc1cccc(C(=O)Nc2ccccc2C(=O)O)c1	TWEAK Fn14 block 70.5
CC1(C)CC(=O)C=C(Nc2ccc(Br)cc2F)C1	HSF1 inhib -63.5
Cc1ccccc1NC(=O)c1nc(S(C)(=O)=O)ncc1Cl	HSF1 activator 113
CCOc1ccc(-n2cc(-c3ccc(OC)c(OC)c3)[nH]c2=S)cc1	HSF1 activator 55
Cc1cc2[nH]c(=O)cc(-c3ccccc3)n2n1	none
COCC(=O)OC1CCn2c1nc1c2C(=O)C(C)=C(NC(C)=O)C1=O (stereo unspecified)	LGR2 inh 86, TWEAK Fn14 block 101, TROY NFkB inh 54, LMP1 NFkB inh 87 (no result: HSF1 inhib, HSF1 activator)
CC(C)CC(=O)/C(=C/c1ccc(N(C)C)cc1)n1cncn1	none
C/C(N)=C(/C#N)C(=O)CSc1nnc(Nc2ccccc2C)s1	HSF1 activator 71 (no result: LGR2 inh)
CO[C@H](CN(C)Cc1nccs1)[C@H](C)CN([C@H](C)CO)S(=O)(=O)c1ccc(C)cc1	none (no result: TWEAK Fn14 block, HSF1 inhib, HSF1 activator, TROY NFkB inh, LMP1 NFkB inh)
O=C(O)CSCc1nc2scc(-c3ccccc3)c2c(=O)[nH]1	none
CC(C)c1nnc(NC(=O)c2ccc3c(c2)OCO3)s1	LGR2 inh 74, TWEAK Fn14 block 73
COc1ccc(-c2cn3cc(C)ccc3n2)cc1OC	HSF1 activator 96 (no result: LGR2 inh)
Cc1cc(N/N=C/c2ccc([N+](=O)[O-])o2)nc2ccccc12	HSF1 activator 65
COc1ccc(S(=O)(=O)N2CCN(CC(=O)Nc3cc(OC)cc(OC)c3)CC2)cc1	LMP1 NFkB inh 78.9
COc1ccc(Nc2cccccc2=O)cc1	none (no result: LGR2 inh)
CCOC(=O)c1cccc2c1-c1ccccc1/C2=N/O	TWEAK Fn14 block 86.2, TROY NFkB inh 50.3 (no result: LGR2 inh, HSF1 inhib, HSF1 activator)
C[C@H](CO)N1C[C@H](C)[C@@H](CN(C)C(=O)Nc2ccc3c(c2)OCO3)Oc2cc(C3=CCCC3)ccc2S1(=O)=O	none (no result: TWEAK Fn14 block, HSF1 inhib, HSF1 activator, TROY NFkB inh, LMP1 NFkB inh)
Cc1ccc(CNC(=S)Nc2ccc(C)c([N+](=O)[O-])c2)cc1	none
C=CCn1c(-c2cccc3ccccc23)n[nH]c1=S	HSF1 inhib -73 (no result: LGR2 inh)
Oc1ccccc1-c1cc(-c2ccco2)[nH]n1	none (no result: LGR2 inh)
O=C(C[C@H]1CC[C@H](NC(=O)Nc2ccc3c(c2)OCO3)[C@@H](CO)O1)NCc1ccc(Cl)cc1	none (no result: TWEAK Fn14 block, HSF1 inhib, HSF1 activator, TROY NFkB inh, LMP1 NFkB inh)
Clc1ccc(CO/N=C/c2c(-c3ccccc3)nc3n2CCS3)c(Cl)c1	HSF1 activator 74 (no result: LGR2 inh)
